Records with an inconclusive call do not appear. Entries that show only a call come without a potency. A number with no mark means an inactive call. Active and inactive are the calls of the source. Calls follow the shape of the dose curve; as a rule, active = well fitted cell-killing curve with a large enough effect in the repeat runs; inconclusive = weak or mixed curves, or effect the other way; inactive = flat fitted curve, though single readings scatter.

Our source for the Potency and activity change, negative = cytotoxicity values is PubChem BioAssay (Tox21).

The first assay in a line: cAMP Responsive Elements (CRE) small molecule antagonists, cell-based qHTS assay: qHTS cell viability counter screen (AID 2060913). Also: nearly all actives have a fitted effect of over 40% in size. The note with it: CRE-bla HEK293T viability, CellTiter-Glo luminescence, 5 h; series mostly up to 92.4 µM. In short, it runs like this:
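Cytotoxicity read in the same wells as the CRE-bla HEK293T antagonist assay: after 3 h compound with 0.25 uM NKH477 final and 2 h beta-lactamase substrate, CellTiter-Glo luminescence measured.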
(Quantitative high-throughput screening tests each substance at several concentrations.)
For the compound `C1COC1`, the Potency entry was “inactive”. As for `C=CCCC(=O)O`, the Potency result was “inactive”.

For `Nc1ccc(S(=O)(=O)O)c(N)c1`, the Potency entry was “inactive”. Take `OCCOCC#CCOCCO`: the Potency result is “inactive”. Consider `OC[C@H](Cc1cccc(O)c1)[C@H](CO)Cc1cccc(O)c1`, for which the Potency entry was “inactive”. `CCn1nc(Cc2ccccc2)cc1C1CCN(C[C@H]2C[C@H](N(C)[C@@H](C(=O)O)C(C)C)C[C@@H]2c2cccc(F)c2)CC1`: the Potency entry is “inactive”. On to `CCOC(=O)C(C)Oc1ccc(Oc2nc3ccc(Cl)cc3o2)cc1` (centres undefined), for which the Potency entry was “inactive”. `Cc1ncc[nH]1`: the Potency result is “inactive”. Same read-out and setting: in the case of `CCCCCCCCN(C)C` it was “inactive”; in that of `CCCCOC(=O)COc1ccc(Cl)cc1Cl`, “inactive”; in that of `N[C@@H](Cc1c[nH]c2ccccc12)C(=O)O`, “inactive”. On to `CC(=O)OCCCc1ccccc1`, for which the Potency result is “inactive”. As for `Cc1cccc(C(=O)O)c1O`, the Potency result was “inactive”.

Consider `Oc1ccc2c(c1)OC[C@@H](N1CCC(O)(c3ccc(F)cc3)CC1)[C@H]2O`, for which the Potency result is “inactive”.

A further assay is described as follows: cAMP Responsive Elements (CRE) small molecule agonists, cell-based qHTS assay: qHTS cell viability counter screen (AID 2060914). Also: nearly all actives have a fitted effect of over 50% in size. The note with it: CRE-bla HEK293T viability, CellTiter-Glo luminescence, 5 h; series mostly up to 92.4 µM. Put shortly: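 Cytotoxicity counter screen multiplexed with the CRE-bla reporter assay in HEK 293T cells: 3 h compound exposure at 37 °C, followed by CellTiter-Glo luminescence measured in the same wells.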
For `Cc1ccc2n[nH]nc2c1`, the Potency result is “inactive”. For `O=S(=O)(Oc1ccc(Cl)cc1Cl)c1ccccc1`, the Potency result was “inactive”. On the same count and under the same terms, next, `CCSC(=O)N(CC(C)C)CC(C)C`: “inactive”. Still for that read-out and setting: in the case of `Nc1cc(Cl)c([N+](=O)[O-])cc1O` it was “inactive”.

`c1ccccc1`: the Potency entry is “inactive”. As to `COc1ccc(-c2nc3ccc(C4=NNC(=O)CC4C)cc3[nH]2)cc1` (centres undefined), the Potency result is “inactive”.

Regarding `O=C(O)C(=O)Cc1c[nH]c2ccccc12`, the Potency result was “inactive”. The same measure, in the same setting: next, `CC(=O)Oc1ccc2c(c1)CC[C@@H]1[C@@H]2CC[C@]2(C)[C@@H](O)CC[C@@H]12`: “inactive”. Regarding `Cc1ccc([N+](=O)[O-])cc1S(=O)(=O)O`, the Potency result is “inactive”. As to `COS(=O)(=O)C(F)(F)F`, the Potency result was “inactive”. `C=CCCCCCCCCCCCCCC`: the activity change, negative = cytotoxicity is -8.5% [at 18.9 µM]. Turning to `OB(O)O`, the Potency result was “inactive”. For the compound `COCC(C)N` (centres undefined), the Potency result is “inactive”. As for `CC(=O)OC(C)c1ccccc1` (centres undefined), the Potency result is “inactive”.

As for `CCC(C)C(=O)OCCc1ccccc1` (centres undefined), the Potency result is “inactive”. For `C[C@H]1C[C@@H](O)CC(C)(C)C1`, the Potency entry is “inactive”.

As for `CCn1nc(C)c2c1C(=O)NCC(c1ccc(O)cc1)=N2`, the Potency result was “inactive”. On to `C[C@H]1[C@@H](c2ccccc2)NC(=O)N1C`, for which the Potency entry is “inactive”. Consider `CN(C)CCOCCN(C)CCO`, for which the Potency result is “inactive”. Regarding `CC1CCc2cc(F)cc3c(=O)c(C(=O)O)cn1c23` (centres undefined), the Potency result was “inactive”. Turning to `CN(C)CCCN(C)CCCN(C)C`, the Potency result is “inactive”.

`O=C(O)c1cn(-c2ccc(F)cc2)c2cc(N3CCNCC3)c(F)cc2c1=O`: the Potency result is “inactive”.

On to `CCCCCCCCCCCCCC(=O)OC(C)C`, for which the Potency entry was “inactive”.

`NCCCCCCNCCCCCCN`: the Potency result was “inactive”. Take `CC(C(=O)O)c1ccc(C(=O)c2cccs2)cc1` (centres undefined): the Potency result was “inactive”. Same read-out and setting: in the case of `CCC(=O)OCCC(C)CCC=C(C)C` (centres undefined) it was “inactive”; in that of `C1COC1`, “inactive”. On to `C=CCCC(=O)O`, for which the Potency entry was “inactive”. Regarding `Nc1ccc(S(=O)(=O)O)c(N)c1`, the Potency result was “inactive”. For `OCCOCC#CCOCCO`, the Potency result was “inactive”. With `OC[C@H](Cc1cccc(O)c1)[C@H](CO)Cc1cccc(O)c1`, the Potency result was “inactive”.

As to `CCn1nc(Cc2ccccc2)cc1C1CCN(C[C@H]2C[C@H](N(C)[C@@H](C(=O)O)C(C)C)C[C@@H]2c2cccc(F)c2)CC1`, the Potency result is “inactive”. As to `CCOC(=O)C(C)Oc1ccc(Oc2nc3ccc(Cl)cc3o2)cc1` (centres undefined), the Potency entry is “inactive”. For the compound `Cc1ncc[nH]1`, the Potency entry is “inactive”.

As for `CCCCCCCCN(C)C`, the Potency result was “inactive”. On the same count and under the same terms, in the case of `CCCCOC(=O)COc1ccc(Cl)cc1Cl` it was “inactive”; in that of `N[C@@H](Cc1c[nH]c2ccccc12)C(=O)O`, “inactive”; in that of `CC(=O)OCCCc1ccccc1`, “inactive”. As to `Cc1cccc(C(=O)O)c1O`, the Potency result is “inactive”. Consider `Oc1ccc2c(c1)OC[C@@H](N1CCC(O)(c3ccc(F)cc3)CC1)[C@H]2O`, for which the Potency result was “inactive”.
